# Measured values as given in PubChem BioAssay (NCATS).
# Several values for one entry are separate records, joined by “and”; a condition that tells them apart may be missing. Equal entries are not always repeated. Results filed as inconclusive are left out. Some compounds were tested as several samples or in several runs, with calls that do not always agree. Activity calls are given as the source filed them. Unless noted, calls follow the shape of the dose curve; as a rule, active = well fitted curve in the direction sought with a large enough effect; inconclusive = small, poorly fitted or top-dose-only effect, or another doubt; inactive = no such curve, though single readings can be large; an effect the other way counts as inactive or inconclusive.
# Target: Cytochrome P450 3A4 (Homo sapiens) (UniProt P08684)
# Experiment: qHTS Assay for Inhibitors and Substrates of Cytochrome P450 3A4 (AID 884); also: % is scaled to controls: 0 for no effect and ±100 for the full control effect; nearly all actives have a fitted effect of over 50% in size
# Details: recombinant CYP3A4, Luciferin-PPXE luminescence; series mostly up to 57.1 µM; activity change, negative = inhibition: at the top concentration
# In short: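 Luminescent readout of luciferin produced by CYP3A4 (20 nM) dealkylation of Luciferin-PPXE, 25 uM (its KM). NADPH-driven reaction ran 60 min at RT after 10 min compound preincubation; data scaled to 57 uM ketoconazole as 100% inhibition.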
# Sequence of Cytochrome P450 3A4 (Homo sapiens) (P08684 whole entry, looked up): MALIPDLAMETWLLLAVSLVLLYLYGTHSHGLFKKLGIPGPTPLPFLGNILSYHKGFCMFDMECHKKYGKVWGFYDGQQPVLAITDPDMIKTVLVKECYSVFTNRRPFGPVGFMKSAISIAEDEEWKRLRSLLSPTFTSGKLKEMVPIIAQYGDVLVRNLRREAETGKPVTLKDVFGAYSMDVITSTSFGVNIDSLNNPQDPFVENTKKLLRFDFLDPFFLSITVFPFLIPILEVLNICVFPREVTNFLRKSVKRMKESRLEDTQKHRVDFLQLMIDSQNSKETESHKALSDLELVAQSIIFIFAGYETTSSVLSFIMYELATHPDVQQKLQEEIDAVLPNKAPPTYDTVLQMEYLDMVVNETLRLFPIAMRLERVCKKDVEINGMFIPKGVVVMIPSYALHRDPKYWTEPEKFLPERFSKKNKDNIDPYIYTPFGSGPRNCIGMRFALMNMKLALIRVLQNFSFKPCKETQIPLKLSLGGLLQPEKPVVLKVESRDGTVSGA
row,Compound,"activity change, negative = inhibition"
1,O=C(O)CCCCCCCC(=O)O,4.66% (inactive)
2,CN(C)C(=O)Oc1ccc[n+](C)c1,-9.53% (inactive)
3,CCCOc1ccccc1-c1nc2n[nH]nc2c(=O)[nH]1,-11.4% (inactive)
4,CC[N+](C)(C)c1cccc(O)c1,-0.982% (inactive)
5,CN(C)C(=O)Oc1cccc([N+](C)(C)C)c1,-0.0365% (inactive)
6,CN1CCN(CC(=O)N2c3ccccc3C(=O)Nc3cccnc32)CC1,-7.27% (inactive)
7,CCCN(CCC)CCc1cccc2c1CC(=O)N2,28.3% (inactive)
8,CC(C)NNC(=O)c1ccncc1,-29.5% (inactive)
9,CCn1cc(C(=O)O)c(=O)c2cc3c(cc21)OCO3,-1.21% (inactive)

# Target: Cytochrome P450 3A4 (Homo sapiens) (UniProt P08684)
# Experiment: qHTS Assay for Activators of Cytochrome P450 3A4 (AID 885); also: nearly all actives have a fitted effect of over 65% in size
# Details: recombinant CYP3A4, Luciferin-PPXE luminescence, 60 min; series mostly up to 57.1 µM; activity change, positive = activation: at the top concentration
# In short: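 Using 20nM recombinant human CYP3A4 in potassium phosphate (200mM), substrate Luciferin-PPXE at 25uM, luminescent luciferin detection followed a 60-min RT NADPH reaction; data scaled to 57 uM ketoconazole.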
Compound,"activity change, positive = activation",Potency
CC1=NS(=O)(=O)c2cc(Cl)ccc2N1,-40.5% (inactive),–
CN1CCN(C2=Nc3ccccc3Oc3ccc(Cl)cc32)CC1,–,inactive
c1cnc(N2CCN(Cc3ccc4c(c3)OCO4)CC2)nc1,–,inactive
c1cc(CN2CCCCC2)cc(OCCCNc2nc3ccccc3s2)c1,-49.7% (inactive),–
COC(=O)[C@@H](N)Cc1ccc(O)c(O)c1,-39.5% (inactive),–
CN(C)CCOC(=O)COc1ccc(Cl)cc1,-39.2% (inactive),–
C[n+]1cc2c3c(ccc2c2ccc4cc5c(cc4c21)OCO5)OCO3,–,inactive
O=C(CCNNC(=O)c1ccncc1)NCc1ccccc1,-88.5% (inactive),–
CCCC(C(=O)OCCN(CC)CC)(c1ccccc1)c1ccccc1,–,inactive
Brc1c(NC2=NCCN2)ccc2nccnc12,-54.3% (inactive),–
CCN1CCc2nc(N)oc2CC1,-27.2% (inactive),–
Cc1nc2ccccn2c(=O)c1CCN1CCC(C(=O)c2ccc(F)cc2)CC1,-32.9% (inactive),–
O=C1NCN(c2ccccc2)C12CCN(CCCC(c1ccc(F)cc1)c1ccc(F)cc1)CC2,-35.3% (inactive),–
CCOC(=O)c1cnc2c(cnn2CC)c1NN=C(C)C,-83.3% (inactive),–

# Target: Cytochrome P450 2D6 (Homo sapiens) (UniProt P10635)
# Experiment: qHTS Assay for Inhibitors and Substrates of Cytochrome P450 2D6 (AID 891); also: nearly all actives have a fitted effect of over 60% in size; also: potency is read from the fitted curve at half-maximal effect;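 as to activity change, negative = inhibition: luciferin methyl ether substrate demethylated by CYP2D6 with NADPH regeneration; % is scaled to controls: 0 for no effect and ±100 for the full control effect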
# Details: recombinant CYP2D6, luciferin-ME EGE luminescence; series mostly up to 57.1 µM; activity change, negative = inhibition: at the top concentration
# In short: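 Luminescent read-out of luciferin formed by 5 nM human CYP2D6 demethylating 30 uM Luciferin-ME EGE (Km level) over 60 min at room temperature after NADPH regeneration addition. Data normalized to full inhibition by 1.43 uM quinidine.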
# Sequence of Cytochrome P450 2D6 (Homo sapiens) (P10635 whole entry, looked up): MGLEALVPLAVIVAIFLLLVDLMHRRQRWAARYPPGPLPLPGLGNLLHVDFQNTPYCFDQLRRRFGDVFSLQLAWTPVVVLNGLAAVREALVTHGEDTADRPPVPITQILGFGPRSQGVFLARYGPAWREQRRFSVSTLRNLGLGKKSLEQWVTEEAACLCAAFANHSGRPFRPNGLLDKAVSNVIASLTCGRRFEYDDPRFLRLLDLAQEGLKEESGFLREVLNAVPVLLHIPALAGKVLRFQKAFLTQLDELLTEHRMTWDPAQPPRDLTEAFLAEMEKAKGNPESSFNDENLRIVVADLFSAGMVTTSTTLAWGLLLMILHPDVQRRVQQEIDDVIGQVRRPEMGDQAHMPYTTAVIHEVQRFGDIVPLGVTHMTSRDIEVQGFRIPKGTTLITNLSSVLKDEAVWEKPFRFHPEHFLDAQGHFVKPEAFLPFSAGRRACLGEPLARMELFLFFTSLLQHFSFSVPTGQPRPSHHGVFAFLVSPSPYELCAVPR
Compound,"activity change, negative = inhibition",Potency
Cc1ccc(=O)n(-c2ccccc2)c1,2.54% (inactive),–
CN(C)CC/C=C1\c2ccccc2COc2ccccc21,–,3.16 µM (active) and 3.98 µM (active)
CC1=NS(=O)(=O)c2cc(Cl)ccc2N1,–,inactive and 7.94 µM (active)
FC(F)(F)c1ccccc1-n1ccnc1,–,6.31 µM (active)
CCc1cccc(N(C)C(N)=Nc2cccc3ccccc23)c1,–,0.199 µM (active)
CC1=C(C)C(=O)C(CCCCC#CCCCC#CCO)=C(C)C1=O,–,31.6 µM (active)
CCC(=O)c1ccc2c(c1)N(CCCN(C)C)c1ccccc1S2,–,2 µM (active)
CN(C)CCCN1c2ccccc2Sc2ccc(C(F)(F)F)cc21,–,794 nM (active) and 398 nM (active)
c1cnc(N2CCN(Cc3ccc4c(c3)OCO4)CC2)nc1,–,0.199 µM (active)
CCCC(C(=O)OCCN(CC)CC)(c1ccccc1)c1ccccc1,–,63.1 nM (active) and 15.8 nM (active)
CC(C)[N+](C)(CCOC(=O)C1c2ccccc2Oc2ccccc21)C(C)C,–,1.26 µM (active)
C#CCN(C)CCCOc1ccc(Cl)cc1Cl,–,2 µM (active) and 398 nM (active)
O=C1NCN(c2ccccc2)C12CCN(CCCC(c1ccc(F)cc1)c1ccc(F)cc1)CC2,–,1.58 µM (active)

# Test system: not listed separately
# Experiment: qHTS Assay for Identification of Small Molecule Antagonists for NFkB Signaling Pathway (AID 895; active = well fitted inhibition curve with a large enough effect in the signal ratio, with a control signal flat, not every such curve was filed as active; the % refers to the signal ratio; also: potency is read from the fitted curve at half-maximal effect; as to activity change, negative = inhibition: % is scaled to controls: 0 for no effect and ±100 for the full control effect)
# Details: NFkB beta-lactamase reporter cells, FRET ratio 460/530, stimulated with 10 pM TNF alpha; series mostly up to 38.3 µM; activity change, negative = inhibition: at the top concentration
# In short: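 Beta-lactamase reporter read-out (460 and 530 nm emission ratio, 405 nm excitation, 2 hrs substrate loading RT) after 5 hr stimulation with 10 pM TNF alpha in compound-treated NFkB-bla ME-180 cells in low-serum medium.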
Compound,"activity change, negative = inhibition",Potency
Cc1ccc(=O)n(-c2ccccc2)c1,-23.6% (inactive),–
CCCOc1ccccc1-c1nc2n[nH]nc2c(=O)[nH]1,-21.2% (inactive),–
CN1CCN(C2=Nc3ccccc3Oc3ccc(Cl)cc32)CC1,2.42% (inactive),–
CCc1cccc(N(C)C(N)=Nc2cccc3ccccc23)c1,7.76% (inactive),–
CC[N+](C)(C)c1cccc(O)c1,-23.5% (inactive),–
CN(C)C(=O)Oc1cccc([N+](C)(C)C)c1,-1.55% (inactive),–
CCC(=O)c1ccc2c(c1)N(CCCN(C)C)c1ccccc1S2,-2.14% (inactive),–
C[n+]1cc2c3c(ccc2c2ccc4cc5c(cc4c21)OCO5)OCO3,–,10 µM (active)
O=C(O)CN(CCOCCOCCN(CC(=O)O)CC(=O)O)CC(=O)O,-5.33% (inactive),–
Brc1c(NC2=NCCN2)ccc2nccnc12,-5.2% (inactive),–
Cc1nc2ccccn2c(=O)c1CCN1CCC(C(=O)c2ccc(F)cc2)CC1,-24.9% (inactive),–

# Target: Cytochrome P450 2C19 (Homo sapiens) (UniProt P33261)
# Experiment: qHTS Assay for Inhibitors and Substrates of Cytochrome P450 2C19 (AID 899); also: nearly all actives have a fitted effect of over 60% in size; also: potency is read from the fitted curve at half-maximal effect; as to activity, negative = inhibition: % is scaled to controls: 0 for no effect and ±100 for the full control effect
# Details: recombinant CYP2C19, luciferin-H EGE luminescence; series mostly up to 57.1 µM; activity, negative = inhibition: at the top concentration
# In short: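 5nM enzyme + 10uM Luciferin-H EGE (=KM), 50mM KPO4; cpd pin-transferred, 10 min 37C; NADPH regen, 60 min 37C; stopped w/ luciferin detection reagent, 20 min; luminescence. Normalized to 57uM ketoconazole (AC100).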
# Sequence of Cytochrome P450 2C19 (Homo sapiens) (P33261 whole entry, looked up): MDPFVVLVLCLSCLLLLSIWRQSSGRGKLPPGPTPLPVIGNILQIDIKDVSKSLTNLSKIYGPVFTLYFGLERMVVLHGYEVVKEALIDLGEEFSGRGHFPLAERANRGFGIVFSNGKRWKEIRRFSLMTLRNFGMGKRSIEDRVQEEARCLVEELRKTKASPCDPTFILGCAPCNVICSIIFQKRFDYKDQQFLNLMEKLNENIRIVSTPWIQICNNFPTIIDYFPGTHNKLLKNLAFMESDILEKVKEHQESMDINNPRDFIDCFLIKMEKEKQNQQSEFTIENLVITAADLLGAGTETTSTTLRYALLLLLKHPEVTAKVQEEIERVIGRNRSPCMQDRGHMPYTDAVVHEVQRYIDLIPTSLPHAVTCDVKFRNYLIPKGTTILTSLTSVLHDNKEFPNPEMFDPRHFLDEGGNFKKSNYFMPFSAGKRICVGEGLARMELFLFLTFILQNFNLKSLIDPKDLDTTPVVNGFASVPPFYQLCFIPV
Compound,"activity, negative = inhibition",Potency
Cc1ccc(=O)n(-c2ccccc2)c1,6.28% (inactive),–
CC1=NS(=O)(=O)c2cc(Cl)ccc2N1,23.3% (inactive),–
CC1=C(C)C(=O)C(CCCCC#CCCCC#CCO)=C(C)C1=O,–,5.01 µM (active)
c1cnc(N2CCN(Cc3ccc4c(c3)OCO4)CC2)nc1,–,2 µM (active) and 631 nM (active)
CN(C)CCOC(=O)COc1ccc(Cl)cc1,49.5% [at 25.6 µM] (inactive),–
C[n+]1cc2c3c(ccc2c2ccc4cc5c(cc4c21)OCO5)OCO3,–,6.31 µM (active)
O=C(CCNNC(=O)c1ccncc1)NCc1ccccc1,-37.8% (inactive),–
Brc1c(NC2=NCCN2)ccc2nccnc12,-21.2% (inactive),–
Cc1nc2ccccn2c(=O)c1CCN1CCC(C(=O)c2ccc(F)cc2)CC1,15.8% (inactive),–
C#CCN(C)CCCOc1ccc(Cl)cc1Cl,–,5.01 µM (active) and 2.51 µM (active)
